# Records with an inconclusive call do not appear. Values without a mark were called inactive. Calls come from the whole dose curve; as a rule, active = well fitted inhibition curve with a large enough effect; inconclusive = small, poorly fitted or top-dose-only effect; inactive = flat fitted curve, though single readings scatter.
# Molecular target: Calcium and integrin-binding protein 1 (Homo sapiens) (UniProt Q99828)
# Experiment: Primary qHTS for Identification of Calcium Integrin Binding Protein 1 (CIB1) Competitor (AID 1508620); note: top concentration of the series differs between compounds
# Conditions: CIB1-GST / FITC-alphaIIb peptide fluorescence polarization; series mostly up to 114 µM; activity change, negative = inhibition: at the top concentration
# In short: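 Fluorescence polarization competition: GST-tagged CIB1 (1 uM final) preincubated with compound 15 min at room temperature, then FITC-labelled alphaIIb peptide (100 nM final) added. After 15 min at room temperature, polarization read at Ex 480/Em 540.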
# % is set by controls: 0 for no effect and ±100 for the full control effect.
# Chain of Calcium and integrin-binding protein 1 (Homo sapiens) (Q99828 whole entry, looked up): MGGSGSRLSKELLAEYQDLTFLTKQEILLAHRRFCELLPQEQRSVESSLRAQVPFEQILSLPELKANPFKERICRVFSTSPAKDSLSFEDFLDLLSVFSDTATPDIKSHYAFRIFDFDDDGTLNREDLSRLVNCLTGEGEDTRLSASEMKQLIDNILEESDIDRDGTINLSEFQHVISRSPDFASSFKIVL
row,SMILES,"activity change, negative = inhibition"
1,Cc1csc(CNc2ncnc3cc(-c4ccc5c(c4)OCO5)ccc23)n1,-0.0285%
2,COc1cccc(NC(=S)N2CCN(c3ccccc3C(F)(F)F)CC2)n1,-3.06%
3,CC(=O)c1ccccc1-c1ncc(C)c(NCc2ccc(-c3cccnc3)cc2)n1,4.45%
4,O=C(Cc1ccc(Cl)c(Cl)c1)Nc1ccc(S(=O)(=O)Nc2ccccc2)cc1,-11.1%
5,CC(C)(C#CCSc1nnc(-c2cccc3ccccc23)o1)OC(=O)c1ccc(F)cc1,4.6%
6,NC(=O)c1c(-c2ccccc2)no[n+]1[O-],-1.64%
7,O=C(Nc1cncc(O)c1)c1cccs1,-0.677%
8,O=c1c2ccccc2nc2sc(NCc3ccc(Sc4ccccc4)cc3)nn12,4.21%
9,COc1ccc(C(CC(=O)N2CC(C)CC(C)C2)c2c(O)cc(OC)cc2OC)cc1 (stereo not given),4.16% [at 228 µM]
10,Cc1ccc(C2N=C(Nc3nc4ccccc4o3)NC3=C2C(=O)CCC3)s1 (stereo not given),-9.45%
11,COc1ccc(Cl)cc1C(=O)Nc1nc(-c2ccccc2)cs1,3.52%
12,COc1ccc(C2Nc3ccccc3C(=O)N2Cc2ccccc2)cc1COc1ccc(NC(C)=O)cc1 (stereo not given),0.591%
13,FC(F)(F)c1ccccc1-c1nc(NCc2ccc(-c3ccc4ccccc4c3)cc2)c2ccccc2n1,-2.66%
14,Cc1noc(C)c1-c1ccc2ncnc(NCc3ccc(F)c(F)c3)c2c1,-2.03%
15,Cc1ccc(-c2nccc(=O)n2CC(=O)N(C)C(C)c2ccco2)cc1 (stereo not given),-1.16%
16,O=C(CSc1nnc(-c2cccc(S(=O)(=O)N3CCCC3)c2)n1-c1ccccc1)Nc1ccc(Cl)cc1,-0.82%
17,Cc1c(P(=S)(c2ccccc2)c2ccccc2)c2ccccc2n1C/C=C/c1ccccc1,2.69%
18,O=C(O)CN1C(=O)N/C(=C\c2cccn2-c2ccc(P(=O)(O)O)cc2)C1=O,-3.35%
19,CC(C)(C)OC(=O)NCCCNc1ncnc2ccc(-c3ccc4c(c3)OCO4)cc12,20.9%
20,Cc1cc(C)n2ncc(C(=O)Nc3ccc(C(C)(C)C)cc3)c2n1,-1.64%

row,SMILES,"activity change, negative = inhibition"
1,CN(C)c1cccc(-c2cc(N3CCC(C(N)=O)CC3)ncn2)c1,0.727%
2,O=C(Nc1ccc(Cl)c(Cl)c1)Nc1nnc(NC2CCNCC2)s1,-13.3%
3,O=C(OCC#CCSc1nnc(-c2cccc3ccccc23)o1)C1CCC1,-3.57%
4,CCCCNC(=S)NCCCc1cnc[nH]1,1.6%
5,N#CC1CCN(c2nc(-c3ccc(Br)cc3)cs2)CC1,1.95%
6,C=Cc1ccc(C(=O)N2CCCC(CCC(=O)N3CCN(c4ccccn4)CC3)C2)cc1 (stereo not given),-0.21%
7,Cc1cc2c(s1)c1c(n2C)C(=O)N(Cc2ccccc2F)C1,-7.44%
8,COc1cc(O)c(C(CC(=O)N2CCCC(CN3CCCCC3)C2)c2ccc3c(c2)OCO3)c(OC)c1 (stereo not given),3.11% [at 228 µM]
9,COC(=O)c1ccccc1S(=O)(=O)Nc1ccc(OC)cc1,-6.02%
10,COc1ccccc1C1=Nn2c(nnc2-c2cccc(OC)c2OC)SC1,5.04%
11,C=CCc1cc(F)c(S(=O)(=O)N2CCN(S(=O)(=O)c3ccc4c(c3)OCCO4)CC2)cc1F,3.05%
12,COc1ccc(C(=O)N(Cc2ccccc2)Cc2ccco2)c(O)c1,-8.23%
13,O=C1CC(c2ccccc2)CC2=C1C1(CCCCC1)N=C(Nc1nc3ccccc3o1)N2 (stereo not given),-0.551%
14,O=S1(=O)N=C(Oc2ccc(-c3ccccc3)cc2)c2ccccc21,-1.84%
15,Cc1ccc(OCCn2c(CCNC(=O)c3ccc[nH]3)nc3ccccc32)cc1,8.36%
16,CC(=O)c1ccc(N2CCN(S(=O)(=O)c3ccc4c(c3)OCC(=O)N4)CC2)cc1,2.82%
17,FC(F)(F)c1ccccc1-c1nccc(NCc2ccc(-c3cccnc3)cc2)n1,1.01%
18,Cc1cc2c(s1)c1cnn(Cc3ccc(C(F)(F)F)cc3)c(=O)c1n2C,1.04%
19,O=C(OCC#CCNc1nnc(-c2cccc3ccccc23)o1)c1cccs1,-4.2%
20,CC(=O)Nc1sc2c(c1-c1ccc(N(C)C)cc1)CCNC2,-29.3%
